Experimental data taken from PubChem BioAssay AID1159580 (chemical genetic matrix, 2015).
Where “and” joins values, the source holds several entries; their conditions need not be identical. Identical values can stand only once. The campaign covered roughly 5,500 compounds. About 2,000 (36%) were called active. About 18% were inconclusive and are not listed. No stated cut-off is given here; in the data, active means normalized growth mostly below about 0.91 (no sharp cut-off); inconclusive means no clear call, values can overlap the other calls; inactive means mostly above about 0.92. This is one part of the list.

Assay: chemical genetic growth profiling, strain panel (AID 1159580);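 further: tested at 20 µM; growth read once vehicle control cultures reached saturation at 30 °C; 1 = growth at the plate median or of vehicle wells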
Settings: S. cerevisiae deletion strains, growth OD

Measured: normalized growth

NC(=O)NO
inactive: locus YAL021C, strain ccr4, stronger effect = lower value 1.02 | locus YAL026C, strain drs2, stronger effect = lower value 1.03 | locus YAL030W, strain snc1, stronger effect = lower value 1 | locus YAL040C, strain CLN3, stronger effect = lower value 1.09 | locus YBL061C, strain skt5, stronger effect = lower value 1.04 | locus YBR009C, strain hhf1, stronger effect = lower value 1.01 | locus YBR021W, strain FUR4, stronger effect = lower value 1 | locus YBR023C, strain chs3, stronger effect = lower value 1.02 | locus YBR171W, strain sec66, stronger effect = lower value 1.02 | locus YBR229C, strain ROT2, stronger effect = lower value 0.999 | locus YBR231C, strain swc5, stronger effect = lower value 1.01 | locus YBR279W, strain paf1, stronger effect = lower value 1.03 | locus YCL011C, strain gbp2, stronger effect = lower value 1.02 | locus YCL016C, strain dcc1, stronger effect = lower value 1.02 | locus YCL029C, strain bik1, stronger effect = lower value 1 | locus YCL061C, strain MRC1, stronger effect = lower value 1.01 | locus YCL069W, strain vba3, stronger effect = lower value 1.02 | locus YCR088W, strain abp1, stronger effect = lower value 1.02 | locus YDL005C, strain med2, stronger effect = lower value 1.02 | locus YDL035C, strain GPR1, stronger effect = lower value 1.01 | locus YDL040C, strain nat1, stronger effect = lower value 1.04 | locus YDL074C, strain BRE1, stronger effect = lower value 1.01 | locus YDL101C, strain DUN1, stronger effect = lower value 1 | locus YDL134C, strain PPH21, stronger effect = lower value 1 | locus YDL185W, strain tfp1, stronger effect = lower value 0.994 | locus YDL192W, strain arf1, stronger effect = lower value 1.01 | locus YDR001C, strain nth1, stronger effect = lower value 1.01 | locus YDR069C, strain doa4, stronger effect = lower value 1.02 | locus YDR101C, strain arx1, stronger effect = lower value 0.996 | locus YDR137W, strain rgp1, stronger effect = lower value 1.04 | locus YDR159W, strain sac3, stronger effect = lower value 1.01 | locus YDR162C, strain NBP2, stronger effect = lower value 1.01 | locus YDR195W, strain ref2 0.962 | locus YDR297W, strain sur2, stronger effect = lower value 1.02 | locus YDR318W, strain mcm21, stronger effect = lower value 1 | locus YDR334W, strain swr1, stronger effect = lower value 1.01 | locus YDR335W, strain msn5, stronger effect = lower value 1.02 | locus YDR363W, strain ESC2, stronger effect = lower value 1.01 | locus YDR388W, stronger effect = lower value 0.998 | locus YDR392W, strain spt3, stronger effect = lower value 1.04 | locus YDR502C, strain sam2, stronger effect = lower value 0.989 | locus YEL003W, strain gim4, stronger effect = lower value 1.02 | locus YEL037C, strain rad23, stronger effect = lower value 1.01 | locus YEL061C, strain CIN8 (second series), stronger effect = lower value 1.02 | locus YEL061C, strain CIN8, stronger effect = lower value 1 | locus YER002W, strain NOP16, stronger effect = lower value 0.998 | locus YER015W, strain faa2, stronger effect = lower value 1.01 | locus YER016W, strain bim1, stronger effect = lower value 1.01 | locus YER110C, stronger effect = lower value 0.997 | locus YER111C, strain swi4, stronger effect = lower value 1.03 | locus YER155C, strain BEM2 (second series), stronger effect = lower value 1.01 | locus YER155C, strain BEM2, stronger effect = lower value 0.998 | locus YER167W, strain BCK2, stronger effect = lower value 1 | locus YFR010W, strain ubp6, stronger effect = lower value 1.01 | locus YGL078C, strain dbp3, stronger effect = lower value 0.999 | locus YGL086W, strain mad1, stronger effect = lower value 0.985 | locus YGL167C, strain pmr1, stronger effect = lower value 1.02 | locus YGL173C, strain kem1, stronger effect = lower value 1.02 | locus YGL227W, strain vid30, stronger effect = lower value 1.01 | locus YGL240W, strain doc1, stronger effect = lower value 0.983 | locus YGL248W, strain PDE1, stronger effect = lower value 1 | locus YGL253W, strain hxk2, stronger effect = lower value 1.03 | locus YGR078C, strain PAC10, stronger effect = lower value 1 | locus YGR135W, strain pre9, stronger effect = lower value 0.997 | locus YGR229C, strain SMI1, stronger effect = lower value 0.997 | locus YGR252W, strain gcn5, stronger effect = lower value 0.943 | locus YHR013C, strain ard1, stronger effect = lower value 1.02 | locus YHR027C, strain rpn1, stronger effect = lower value 1.02 | locus YHR030C, strain SLT2, stronger effect = lower value 0.989 and 0.962 | locus YHR079C, strain IRE1 (second series), stronger effect = lower value 1 | locus YHR079C, strain IRE1, stronger effect = lower value 0.981 | locus YHR094C, strain hxt1, stronger effect = lower value 0.997 | locus YHR129C, strain ARP1, stronger effect = lower value 1 | locus YHR142W, strain chs7, stronger effect = lower value 1.04 | locus YHR200W, strain rpn10, stronger effect = lower value 0.992 | locus YIL066C, strain RNR3, stronger effect = lower value 1.01 | locus YIL073C, strain SPO22, stronger effect = lower value 1.03 | locus YIL125W, strain kgd1, stronger effect = lower value 0.989 | locus YIR030C, strain dcg1, stronger effect = lower value 1.01 | locus YJL092W, strain hpr5, stronger effect = lower value 1.02 | locus YJL095W, strain BCK1 (second series), stronger effect = lower value 1 | locus YJL095W, strain BCK1, stronger effect = lower value 1.01 and 0.965 | locus YJL115W, strain asf1, stronger effect = lower value 1.01 | locus YJL129C, strain trk1, stronger effect = lower value 1.03 | locus YJL134W, strain LCB3, stronger effect = lower value 1 | locus YJL154C, strain vps35, stronger effect = lower value 1.03 | locus YJL164C, strain tpk1, stronger effect = lower value 1.01 | locus YJL166W, strain qcr8, stronger effect = lower value 1.03 | locus YJL168C, strain set2, stronger effect = lower value 1 | locus YJL187C, strain SWE1 (second series), stronger effect = lower value 1 | locus YJL187C, strain SWE1, stronger effect = lower value 1.03 | locus YJR043C, strain POL32, stronger effect = lower value 1
